About 83,000 compounds went through this panel and 20% of them were active in at least one assay; those are over-represented in the sample as a whole.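 Method: cells in 96-well plates; compound added at one concentration; 48 h incubation; percent growth measured; values under 10 scored active.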 A number with no mark means an inactive call. Calls of active or inactive are those of the source.

What all share (assay): NCI-60 one-dose screen, 48 h (100 = growth as untreated, 0 = no growth, -100 = all killed)
One test has as its system SK-MEL-2 melanoma. The settings on record: 10 µM unless noted.
The subject of the next test is EKVX NSCLC. The settings on record: 10 µM unless noted.
In the next test the test system is SN12C renal. The settings on record: 10 µM unless noted.
For a further test, the system named is UO-31 renal. Conditions: 10 µM unless noted.
The test system of the next test is TK-10 renal. The settings on record: 10 µM unless noted.
In the next test the test system is ACHN renal. The settings on record: 10 µM unless noted.
Another test has as its system CAKI-1 renal. Conditions: 10 µM.
In another test the test system is A498 renal. The settings on record: 10 µM unless noted.
The next test relates to CCRF-CEM leukemia. The settings on record: 10 µM unless noted.
In another test the test system is MOLT-4 leukemia. The settings on record: 10 µM unless noted.
Another test concerns OVCAR-8 ovarian. The settings on record: 10 µM unless noted.
For the next test, the system named is OVCAR-5 ovarian. The settings on record: 10 µM unless noted.
A further test relates to OVCAR-4 ovarian. The settings on record: 10 µM unless noted.
Another test relates to SK-OV-3 ovarian. Conditions: 10 µM unless noted.
The next test relates to IGROV1 ovarian. Conditions: 10 µM unless noted.
The next test concerns NCI/ADR-RES ovarian. Conditions: 10 µM unless noted.
Another test has as its system SR leukemia. Conditions: 10 µM unless noted.
The test system of a further test is RPMI-8226 leukemia. The settings on record: 10 µM unless noted.
For another test, the system named is OVCAR-3 ovarian. The settings on record: 10 µM unless noted.
The next test concerns HS 578T breast. The settings on record: 10 µM unless noted.

For `COc1cc(C2CC(c3ccc(Nc4nc(NCCO)nc(Nc5ccc(Cl)cc5)n4)cc3)=Nc3c(N)nc(N)nc3N2)cc(OC)c1OC` (centres undefined), the growth in the test on SK-MEL-2 melanoma was 75.9%; in the test on EKVX NSCLC, 109%; with SN12C renal, 49.9%; in the test with UO-31 renal, 85.1%; in the test on TK-10 renal it was 95.8%; in the test with ACHN renal, 79.3%. The growth in the test with CAKI-1 renal was 53.8%; in the test on A498 renal, 99.8%; in the test with CCRF-CEM leukemia, 23.8%; with MOLT-4 leukemia, 19.9%; in the test on OVCAR-8 ovarian, 47.6%; in the test on OVCAR-5 ovarian it was 119%. For the same molecule, the growth in the test on OVCAR-4 ovarian is 65.2%; in the test with SK-OV-3 ovarian, 125%; with IGROV1 ovarian, 62.5%; in the test on NCI/ADR-RES ovarian it was 103%.

Consider `Brc1cccc(/C=N/Nc2nc(N/N=C/c3cccc(Br)c3)nc(N3CCOCC3)n2)c1`, for which the growth is 2.64% (active) with SK-MEL-2 melanoma; 49% in the test on EKVX NSCLC; 44.2% in the test on SN12C renal; 25.5% with UO-31 renal; 66.8% in the test with TK-10 renal; 26.3% with ACHN renal. In addition, the growth in the test on CAKI-1 renal was 15.4%; with CCRF-CEM leukemia, 21%; in the test on MOLT-4 leukemia, 10.2%; in the test with SR leukemia, 7.93% (active); with RPMI-8226 leukemia, 34.2%; in the test with OVCAR-8 ovarian it was 37.4%. Besides, the growth in the test on OVCAR-5 ovarian was 72.4%; in the test with OVCAR-4 ovarian, 54.2%; in the test on SK-OV-3 ovarian, 92.9%; in the test with IGROV1 ovarian, 42.8%; with OVCAR-3 ovarian it was 42.4%; in the test on HS 578T breast, 66.2%. The growth with NCI/ADR-RES ovarian was 41.8%.

Consider `CC1(C)CC[C@]2(C(=O)O)CC[C@]3(C)C(=CCC4[C@@]5(C)C[C@@H](O)[C@@H]6OC(c7cccc([N+](=O)[O-])c7)OC[C@@]6(C)C5CC[C@]43C)C2C1` (some centres undefined), for which the growth with SK-MEL-2 melanoma is 88.5%; with EKVX NSCLC, 57.6%; with SN12C renal, 62%; with UO-31 renal, 59.9%; with TK-10 renal, 71.9%; in the test with ACHN renal, 39.4%. Moreover, the growth is 79.7% with CAKI-1 renal; 44.4% with CCRF-CEM leukemia; 48.2% with MOLT-4 leukemia; 72.7% in the test with SR leukemia; 56% with RPMI-8226 leukemia; 58.7% in the test with OVCAR-8 ovarian. Besides, the growth in the test on OVCAR-5 ovarian is 97.2%; in the test with OVCAR-4 ovarian it was 83.2%; in the test on SK-OV-3 ovarian, 105%; in the test on IGROV1 ovarian, 74.4%; with OVCAR-3 ovarian, 81.9%; in the test with HS 578T breast, 94.1%. The growth in the test with NCI/ADR-RES ovarian was 39.7%.

As for `C=C(C)[C@@H]1CC[C@]2(C(=O)NCCCN(CCC#N)CCC#N)CC[C@]3(C)[C@H](CC[C@@H]4[C@@]5(C)CCC(=O)C(C)(C)[C@@H]5CC[C@]43C)[C@@H]12`, the growth was 102% in the test on SK-MEL-2 melanoma; 104% with EKVX NSCLC; 94.3% with SN12C renal; 95.1% with UO-31 renal; 101% in the test on TK-10 renal; 99.9% with ACHN renal. Also, the growth was 75% with CAKI-1 renal; 103% in the test on CCRF-CEM leukemia; 88.1% in the test on MOLT-4 leukemia; 95.7% in the test on SR leukemia; 103% in the test on RPMI-8226 leukemia; 105% in the test on OVCAR-8 ovarian. Also, the growth in the test with OVCAR-5 ovarian is 103%; in the test with OVCAR-4 ovarian it was 105%; in the test with SK-OV-3 ovarian it was 104%; in the test with IGROV1 ovarian, 112%; with OVCAR-3 ovarian, 118%; in the test on HS 578T breast, 105%. The growth in the test with NCI/ADR-RES ovarian was 102%.

Regarding `CN(c1ccc(F)cc1)S(=O)(=O)c1ccc(-c2cnc(C3CC3)o2)cc1`, the growth is 77.6% with SK-MEL-2 melanoma; 46.9% with EKVX NSCLC; 37.3% in the test with SN12C renal; 44.5% in the test on UO-31 renal; 91.9% with TK-10 renal; 43% in the test on ACHN renal. Also, the growth was 39% in the test on CAKI-1 renal; 16.4% in the test with CCRF-CEM leukemia; 25.6% in the test on MOLT-4 leukemia; 20.1% with SR leukemia; 14.1% with RPMI-8226 leukemia; 38.8% in the test on OVCAR-8 ovarian. Further, the growth with OVCAR-5 ovarian is 49.5%; in the test with OVCAR-4 ovarian, 70.4%; with SK-OV-3 ovarian, 72.1%; with IGROV1 ovarian it was 27.5%; in the test on OVCAR-3 ovarian it was 6.57% (active); in the test with HS 578T breast, 37.4%. Besides, in the test with NCI/ADR-RES ovarian, the growth was 9.11% (active).

Take `c1ccc(-c2n(Cc3ccc4ccccc4c3)c3c4ccccc4c4ccccc4c3[n+]2Cc2ccc3ccccc3c2)cc1`: the growth in the test on SK-MEL-2 melanoma is -68.3% (active); with EKVX NSCLC, -90.2% (active); with SN12C renal it was -83.7% (active); with UO-31 renal, -88% (active); in the test on TK-10 renal, -76.6% (active); in the test with ACHN renal, -93.3% (active). Besides, the growth was -92.5% (active) in the test with CAKI-1 renal; -18.9% (active) in the test on CCRF-CEM leukemia; -56% (active) in the test with MOLT-4 leukemia; -44.4% (active) in the test with SR leukemia; -35.1% (active) in the test with RPMI-8226 leukemia; -69.1% (active) with OVCAR-8 ovarian. Besides, the growth was -90.3% (active) in the test with OVCAR-5 ovarian; -73.4% (active) with OVCAR-4 ovarian; -84.5% (active) in the test on SK-OV-3 ovarian; -74.7% (active) in the test on IGROV1 ovarian; -90.8% (active) in the test on OVCAR-3 ovarian; -42.9% (active) in the test with HS 578T breast. The growth in the test with NCI/ADR-RES ovarian is -4.33% (active).

Turning to `CC(=O)c1ccc(NC(=O)COc2ccc(C3SCC(=O)N3c3ccc(Br)cc3)cc2)cc1` (centres undefined), the growth was 96.2% in the test on SK-MEL-2 melanoma; 94.4% in the test on EKVX NSCLC; 95.1% in the test with SN12C renal; 84.2% in the test with UO-31 renal; 103% in the test on TK-10 renal; 97.6% in the test on ACHN renal. Also, the growth with CAKI-1 renal is 89.2%; with CCRF-CEM leukemia, 89.9%; in the test on MOLT-4 leukemia it was 96.8%; in the test on SR leukemia, 77%; in the test on RPMI-8226 leukemia, 89.6%; in the test with OVCAR-8 ovarian, 97.5%. The growth is 102% with OVCAR-5 ovarian; 103% with OVCAR-4 ovarian; 105% in the test with SK-OV-3 ovarian; 89.7% in the test with IGROV1 ovarian; 121% in the test with OVCAR-3 ovarian; 100% with HS 578T breast. Moreover, the growth with NCI/ADR-RES ovarian was 92.6%.

For the molecule `COc1cc(-c2noc(C[C@@H](NC(=O)OCc3ccccc3)C(C)C)n2)cc(OC)c1OC`, the growth in the test with SK-MEL-2 melanoma was 99.3%; in the test on EKVX NSCLC it was 96.9%; in the test with SN12C renal, 90.1%; in the test on UO-31 renal, 89.8%; in the test with TK-10 renal it was 96.1%; in the test on ACHN renal, 102%. For the same molecule, the growth with CAKI-1 renal is 100%; in the test with CCRF-CEM leukemia it was 99.9%; in the test with MOLT-4 leukemia, 93.9%; with SR leukemia, 95%; in the test with RPMI-8226 leukemia, 106%; in the test on OVCAR-8 ovarian it was 100%. Besides, the growth is 97.3% in the test on OVCAR-5 ovarian; 102% in the test on OVCAR-4 ovarian; 94.5% in the test on SK-OV-3 ovarian; 99.5% in the test with IGROV1 ovarian; 110% in the test with OVCAR-3 ovarian; 97.2% in the test on HS 578T breast. In the test on NCI/ADR-RES ovarian, the growth is 104%.

The values are drawn from PubChem BioAssay (NCI).
